Bioassay records: PubChem, National Center for Advancing Translational Sciences (NCATS)
In the library only some 3.6% were active in any assay of this set; here they are far more common.
TRHR PAM: allosteric enhancers of human TRH receptor; P34981; enhancement, % at 2 µM; TRHR cells, fluo-8 calcium fluorescence, EC20 TRH enhancement; 360,000 compounds, 0.66% hits; in the data active = enhancement above about 30%; also: 0% is about no effect
Target sequence (P34981 whole entry, looked up): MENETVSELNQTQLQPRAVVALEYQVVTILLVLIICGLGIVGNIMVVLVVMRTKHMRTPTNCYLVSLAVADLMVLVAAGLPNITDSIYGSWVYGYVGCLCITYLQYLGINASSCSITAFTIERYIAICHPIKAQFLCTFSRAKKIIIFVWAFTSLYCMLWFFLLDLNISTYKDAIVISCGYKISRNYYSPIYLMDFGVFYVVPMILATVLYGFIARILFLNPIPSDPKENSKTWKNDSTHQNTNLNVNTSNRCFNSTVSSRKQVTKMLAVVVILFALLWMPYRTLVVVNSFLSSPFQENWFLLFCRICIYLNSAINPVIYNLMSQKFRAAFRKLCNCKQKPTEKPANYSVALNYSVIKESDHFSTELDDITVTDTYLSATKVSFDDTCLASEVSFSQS
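Enhancer read-out: after compound pinning and an initial kinetic agonist-mode read, an EC20 of TRH (10 nM final) was injected and fluo-8 calcium signal (Ex 480/Em 530) followed at 1 s/cycle for 100 cycles in TRHR-expressing cells.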
D1 potentiator: enhances dopamine response at the human D1 receptor. HEK293 TREx D1 cells, calcium flux, dopamine EC20 potentiation. AID 504651. 360,000 compounds, 0.036% hits. potentiation, % at 10 µM; in the data active = potentiation above about 30%; also: 0% is about no effect
LDHA block: LDHA (human) enzyme inhibition | AID 1347041 | activity change, % (values are at about 110 or 230 µM) | purified LDHA, NADH/diaphorase-resazurin fluorescence; stronger effect = lower value | 480,000 compounds, 0.15% hits | P00338; in the data active = activity change below about -30%;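 also: plate controls were DMSO wells for no effect and wells without enzyme for full effect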
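Human LDH5 (2 nM) was incubated with 0.06 mM NADH and 0.2 mM pyruvate for 5 min at room temperature in Tris pH 7.4. Remaining NADH was coupled through diaphorase/resazurin, and resorufin fluorescence was read at 0 and 20 min.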
D1 agonist: activates the human D1 dopamine receptor; P21728; HEK293 T-REx D1 cells, calcium flux, agonist mode; activation, % at 2 µM; 360,000 compounds, 1% hits; AID 504660; also: 0% is about no effect
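Agonism was scored from calcium flux recorded over 180 s (1 read/s) after pintool compound addition, following a 10-cycle baseline. Cells were inducible force-coupled HEK293 TREx D1, plated overnight at 30 C and loaded with no-wash calcium dye.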
TRHR ag: activates the human TRH receptor; P34981; TRHR cells, calcium flux fluo-8, FDSS agonist mode; activation, % at 2 µM; 360,000 compounds, 0.18% hits; AID 493084; also: 0% is about no effect
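Fluo-8-loaded TRHR cells; 10 s baseline, compound added, kinetic Ca2+ fluorescence read 1/s, agonist mode.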
D1 antag: blocks dopamine activation of the human D1 receptor | P21728 | HEK293 TREx D1 cells, calcium flux, dopamine EC80; stronger effect = lower value | activity change, negative = inhibition, % at 10 µM | 360,000 compounds, 3.2% hits | AID 504652; in the data active = activity change below about -30%; also: % is scaled to controls: 0 for no effect and ±100 for the full control effect
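Allosteric or orthosteric antagonism assessed as attenuation of the calcium response to EC80 dopamine, added 180 s after compound, in induced HEK293 Trex D1 cells loaded with no-wash calcium dye.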
An asterisk follows results filed as active; . = no result shown; ! = repeats disagree. Rule as the data show it, unless noted: active = activation above about 30%; inactive = the rest.

SMILES	TRHR PAM	D1 potentiator	LDHA block	D1 agonist	TRHR ag	D1 antag
O=C(/C=C/c1ccco1)NC(=S)Nc1cccc([N+](=O)[O-])c1	32*	-4	7	4	-1	-22
COc1ccc(C(=O)NCc2ccccc2)cc1	.	.	-5	.	.	.
O=C(CSCc1nc2ccccc2c(=O)[nH]1)Nc1cccc(O)c1	.	.	-1	.	.	.
COC(=O)c1cn(Cc2ccc(C(F)(F)F)cc2)cc(F)c1=O	-8	-7	0	0	0	-31*
N=c1n(Cc2ccccc2)c2ccccc2n1CC(O)COc1ccc(Cl)cc1Cl (stereo unspecified)	5	32*	-8	87*	3	-7
O=C(CN1C(=O)C2C3CCC(C3)C2C1=O)OCC(=O)c1cccc([N+](=O)[O-])c1 (stereo unspecified)	-1	-6	-2	14	0	-33*
Cc1oc(-c2ccccc2F)nc1CSCC(=O)NC1CCCC1	4	-4	-1	1	0	-13
CCOC(=O)CN(Cc1sccc1C)C(=O)Nc1cccc(OC)c1	4	-9	-7	0	1	-37*
Cc1ccc(CS(=O)(=O)CCC(=O)NCCc2ccccc2)cc1	-3	1	1	0	-1	-14
CC(CCOS(N)(=O)=O)c1ccccc1 (stereo unspecified)	-5	5	-15	2	0	6
COCCNC(=O)C(c1ccc(C)o1)N(Cc1ccc(F)cc1)C(=O)Cn1nnc2ccccc21 (stereo unspecified)	-8	-7	-2	1	0	19
COC(=O)CNC(=O)CSc1nc2c(sc(=S)n2-c2ccccc2)c(=O)[nH]1	-27	-6	-7	1	0	-37*
COc1ccc(-c2c(C)nn(Cc3ccccc3)c2N)cc1	30*	1	-2	1	0	-9
CSC1=N/C(=C\c2ccccc2C)C(=O)S1	32*	3	-3	3	1	5
O=C(c1ccco1)N1CCN(CCOCCOc2cccc3ccccc23)CC1	7	2	1	1	0	-53*
COc1ccc(-c2csc(C)n2)cc1	-1	-9	-2	0	0	-1
CCc1nn(CC(=O)NCCCN2CCOCC2)c(=O)c2cc3c(OC)cccc3n12	.	.	1	.	.	.
CCN(Cc1ccccc1)S(=O)(=O)c1ccc(N2CCCCS2(=O)=O)cc1	-6	1	-3	12	0	-31*
Nc1ccc(Sc2cnn(-c3ccccc3)c(=O)c2Cl)cc1	36*	-2	-4	4	-2	-13
O=C(O)C1=C[C@@H](c2coc3ccccc3c2=O)C[C@@H](OCc2ccc(CO)cc2)O1	-5	0	-4	-5	0	-22
COc1cc(CN2CCC(Oc3cc(C(=O)NC4CC4)ccc3OC)CC2)cc(OC)c1	-4	-8	-1	3	0	-75*
Cc1ccc(C(=O)Nc2sc3c(c2C(=O)N2CCN(C)CC2)CCCCC3)cc1	.	.	8	.	.	.
Cc1ccc(C=C(C#N)C(=O)c2ccccc2)cc1	.	.	-9	.	.	.
Cc1cc(COc2ccc(C(=O)c3ccccc3)cc2)no1	.	.	0	.	.	.
Cc1ccc(S(=O)(=O)N(CC(=O)Nc2cccc(C(F)(F)F)c2)C(=O)N2CCN(C)CC2)cc1	16	-6	1	2	0	-38*
Cc1ccc(S(=O)(=O)N2CCN(C(=O)c3ccc(OCc4c(C)noc4C)cc3)CC2)cc1	1	-5	-5	2	0	-1
Cc1nn(CC(=O)NCCc2ccc(Cl)cc2Cl)c(C)c1[N+](=O)[O-]	10	-6	-6	34*	-1	-8
O=C(NCCc1ccc(Cl)cc1)c1ccc2c(c1)OCCO2	-9	-7	-4	2	-1	-37*
Clc1ccc(COc2ccccc2CNCc2cccnc2)c(Cl)c1	.	.	1	.	.	.
CCN(CC)C(=O)CSc1nnc(-c2cccs2)n1Cc1ccco1	-1	-6	0	3	0	-32*
